# In PubChem BioAssay (NCATS):
# Records with an inconclusive call do not appear. Entries that show only a call come without a potency. Active and inactive are the calls of the source. Unless noted, the call rests on the fitted dose curve; in most records, active means well fitted curve in the direction sought with a large enough effect; inconclusive means small, poorly fitted or top-dose-only effect, or another doubt; inactive means no such curve, though single readings can be large; an effect the other way counts as inactive or inconclusive.
# Key:
# [1] = Cytometric Cell-Based qHTS for Inhibitors of the mTORC1 Signaling Pathway in MEF (Tsc2-/-, p53-/-) Cells (AID 2660);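 further: Tsc2 and p53 null MEFs carrying empty vector with compound for 24 h; percent of cells above a phospho-rpS6 to PI ratio cutoff in each well; series mostly up to about 38 µM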
# Outline: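 Readout: Alexa-488 phospho-rpS6 (Ser235/236) intensity divided by PI intensity, thresholded against 7.5 nM rapamycin wells and reported as % positive cells. PI cell count served as the viability measure. Compound exposure was 24 hrs at 37 degree Celsius.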
# [2] = High Content Imaging Cell-Based qHTS for Inhibitors of the mTORC1 Signaling Pathway in MEF (Tsc2-/-, p53-/-) Cells (AID 2666);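 further: percent of cells scored positive for phospho-rpS6 Ser235/236 immunostaining by imaging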
# Outline: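 Tsc2-/-, p53-/- MEFs (empty-vector stable) grown in DMEM + 10% FBS were exposed to compounds for 24 hrs at 37 degree Celsius, fixed, and stained with Alexa-488 anti-phospho-rpS6 Ser235/236 plus Hoechst. Imaging gave the percentage of positive cells per well.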
# [3] = High Content Imaging Cell-Based qHTS for Inhibitors of the mTORC1 Signaling Pathway in MEF Cells (AID 2667); further: potency means the concentration at half of the fitted maximal effect
# Outline: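 Tsc2-/-, p53-/- MEFs stably re-expressing WT Tsc2, grown in DMEM + 10% FBS, were treated with compounds for 24 hrs at 37 degree Celsius, fixed, and stained with Alexa-488 phospho-rpS6 Ser235/236 antibody plus Hoechst; results given as % positive cells.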
# [4] = molecular target: Ubiquitin carboxyl-terminal hydrolase 2 (Homo sapiens) (UniProt O75604); test: qHTS Validation Assay for Inhibitors of Ubiquitin-specific Protease USP2a Using CHOP2 as the Reporter (AID 463106); further: potency means the concentration at half of the fitted maximal effect
# Sequence of Ubiquitin carboxyl-terminal hydrolase 2 (Homo sapiens) (O75604 whole entry, looked up): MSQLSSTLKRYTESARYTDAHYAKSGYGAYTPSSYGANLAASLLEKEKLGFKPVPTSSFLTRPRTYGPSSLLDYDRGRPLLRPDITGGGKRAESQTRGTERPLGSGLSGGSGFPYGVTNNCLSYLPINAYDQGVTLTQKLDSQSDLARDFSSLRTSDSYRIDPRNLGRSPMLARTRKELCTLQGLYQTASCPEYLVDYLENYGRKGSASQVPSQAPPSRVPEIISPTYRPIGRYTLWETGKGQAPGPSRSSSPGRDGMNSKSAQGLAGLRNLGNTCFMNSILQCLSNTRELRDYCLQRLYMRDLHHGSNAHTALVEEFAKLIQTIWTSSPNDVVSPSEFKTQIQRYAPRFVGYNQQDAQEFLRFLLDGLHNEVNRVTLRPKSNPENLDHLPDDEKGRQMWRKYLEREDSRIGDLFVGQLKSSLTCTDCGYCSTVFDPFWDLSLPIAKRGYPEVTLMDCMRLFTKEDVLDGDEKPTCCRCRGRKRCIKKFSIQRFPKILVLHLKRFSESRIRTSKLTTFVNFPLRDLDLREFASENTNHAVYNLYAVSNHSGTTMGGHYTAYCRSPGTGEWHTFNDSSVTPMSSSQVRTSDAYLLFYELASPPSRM
# Outline: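 Readout was coupled fluorescence (Ex 485/Em 531 nm), read 60 min after adding 25 nM final Ub-CHOP2 and 25 nM reporter substrate. Beforehand, 10 nM final USP2 core had 30 min at RT with compound in pH 8.0 buffer. Curves were fitted after normalization to NEM and flagged for artifacts using time-zero reads.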
# [5] = molecular target: DNA polymerase III PolC-type (Bacillus subtilis (strain 168)) (UniProt P13267); test: qHTS Validation Assay for the Inhibitors of DNA Replication in Gram-Positive Bacteria (AID 485295);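 further: reconstituted holoenzyme with PolC plus beta clamp SSB and primase; PicoGreen fluorescence of double-stranded DNA made on primed circular M13 template; series mostly up to about 57 µM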
# Sequence of DNA polymerase III PolC-type (Bacillus subtilis (strain 168)) (P13267 whole entry, looked up): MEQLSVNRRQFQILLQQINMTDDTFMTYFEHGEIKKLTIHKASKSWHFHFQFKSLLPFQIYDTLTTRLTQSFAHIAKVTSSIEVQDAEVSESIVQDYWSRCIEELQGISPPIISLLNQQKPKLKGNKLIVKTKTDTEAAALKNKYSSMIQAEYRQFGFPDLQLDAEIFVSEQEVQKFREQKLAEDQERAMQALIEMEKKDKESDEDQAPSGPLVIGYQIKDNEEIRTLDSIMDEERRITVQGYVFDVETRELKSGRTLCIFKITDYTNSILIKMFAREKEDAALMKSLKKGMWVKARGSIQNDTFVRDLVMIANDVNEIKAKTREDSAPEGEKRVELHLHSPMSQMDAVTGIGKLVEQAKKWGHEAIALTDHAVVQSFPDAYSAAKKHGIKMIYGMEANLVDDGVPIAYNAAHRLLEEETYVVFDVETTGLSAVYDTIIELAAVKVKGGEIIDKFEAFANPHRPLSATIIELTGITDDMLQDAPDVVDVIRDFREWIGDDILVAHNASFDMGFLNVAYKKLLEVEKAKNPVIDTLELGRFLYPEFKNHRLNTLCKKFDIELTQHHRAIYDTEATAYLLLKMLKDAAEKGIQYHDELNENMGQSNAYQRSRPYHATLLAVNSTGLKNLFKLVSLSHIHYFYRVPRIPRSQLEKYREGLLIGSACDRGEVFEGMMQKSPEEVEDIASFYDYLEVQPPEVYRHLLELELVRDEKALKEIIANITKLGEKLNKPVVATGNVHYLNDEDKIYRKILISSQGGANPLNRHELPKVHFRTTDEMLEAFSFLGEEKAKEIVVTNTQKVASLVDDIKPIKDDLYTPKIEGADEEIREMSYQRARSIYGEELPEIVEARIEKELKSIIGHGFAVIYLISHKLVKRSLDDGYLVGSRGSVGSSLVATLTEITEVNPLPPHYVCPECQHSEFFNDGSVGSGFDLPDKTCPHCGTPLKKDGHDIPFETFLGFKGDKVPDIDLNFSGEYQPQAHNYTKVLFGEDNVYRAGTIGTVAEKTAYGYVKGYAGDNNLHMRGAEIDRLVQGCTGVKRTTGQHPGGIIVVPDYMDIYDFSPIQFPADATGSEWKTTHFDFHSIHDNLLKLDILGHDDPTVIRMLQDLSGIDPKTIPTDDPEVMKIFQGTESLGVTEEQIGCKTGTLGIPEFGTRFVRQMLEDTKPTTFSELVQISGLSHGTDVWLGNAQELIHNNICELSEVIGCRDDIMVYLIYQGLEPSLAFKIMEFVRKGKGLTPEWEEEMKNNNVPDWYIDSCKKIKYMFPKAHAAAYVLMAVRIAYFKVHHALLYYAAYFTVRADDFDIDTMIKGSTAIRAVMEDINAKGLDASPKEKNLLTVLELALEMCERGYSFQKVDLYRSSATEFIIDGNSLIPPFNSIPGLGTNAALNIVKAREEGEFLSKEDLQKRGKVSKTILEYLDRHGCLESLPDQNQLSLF
# Outline: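 First, compound is mixed with the reconstituted replication complex and held at room temperature. Next, circular single-stranded M13Gori with nucleotides starts synthesis. Finally, PicoGreen in EDTA halts the reaction and stains double-stranded product for fluorescence reading.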
# [6] = molecular target: Tumor susceptibility gene 101 protein (Homo sapiens) (UniProt Q99816); test: qHTS Validation Assay for Iinhibitors of HIV-1 Budding by Blocking the Interaction of PTAP/TSG101 (AID 485342; calls by dose curve)
# Sequence of Tumor susceptibility gene 101 protein (Homo sapiens) (Q99816 whole entry, looked up, the tested form may be a part): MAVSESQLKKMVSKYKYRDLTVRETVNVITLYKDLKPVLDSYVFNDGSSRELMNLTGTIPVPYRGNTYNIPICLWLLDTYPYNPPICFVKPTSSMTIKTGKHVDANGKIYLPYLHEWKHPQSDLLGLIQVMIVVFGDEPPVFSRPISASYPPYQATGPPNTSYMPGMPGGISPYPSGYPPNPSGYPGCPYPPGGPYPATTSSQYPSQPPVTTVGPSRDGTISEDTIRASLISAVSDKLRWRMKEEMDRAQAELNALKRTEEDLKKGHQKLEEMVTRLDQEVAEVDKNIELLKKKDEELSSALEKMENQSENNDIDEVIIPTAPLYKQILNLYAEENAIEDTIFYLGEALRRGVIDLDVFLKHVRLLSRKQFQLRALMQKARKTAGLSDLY
# Outline: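 Binding of a FITC-tagged PTAP-motif peptide (50 nM) to the Tsg101 binding domain (10 uM) is monitored by fluorescence polarization. Compounds are pin-delivered before peptide addition, and incubation runs 20 min at room temperature.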
# [7] = molecular target: Beta-2 adrenergic receptor (Homo sapiens) (UniProt P07550); test: qHTS validation assay of beta-arrestin-biased ligands of beta2-adrenergic receptor (AID 485366)
# Sequence of Beta-2 adrenergic receptor (Homo sapiens) (P07550 whole entry, looked up): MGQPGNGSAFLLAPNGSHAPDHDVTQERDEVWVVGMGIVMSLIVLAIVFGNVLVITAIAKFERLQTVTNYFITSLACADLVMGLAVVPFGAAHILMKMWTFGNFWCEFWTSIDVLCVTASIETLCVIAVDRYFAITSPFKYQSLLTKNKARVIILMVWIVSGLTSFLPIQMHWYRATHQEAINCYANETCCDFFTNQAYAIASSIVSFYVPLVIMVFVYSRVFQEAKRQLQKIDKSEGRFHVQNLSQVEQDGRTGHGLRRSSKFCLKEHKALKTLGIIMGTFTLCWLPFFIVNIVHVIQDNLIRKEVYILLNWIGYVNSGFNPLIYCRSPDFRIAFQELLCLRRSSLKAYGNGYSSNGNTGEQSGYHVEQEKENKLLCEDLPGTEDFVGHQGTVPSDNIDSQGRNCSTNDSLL
# Outline: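 Agonist activity is measured as luciferase luminescence downstream of beta-arrestin recruitment to recombinant beta2-AR in Tango cells. Exposure lasts 18 hr at 37 degrees C, and curves are categorized by r2, response size and activity.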
# [8] = Cytometry Cell-Based qHTS for Inhibitors of the mTORC1 Signaling Pathway in MEF cells (AID 2668);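 further: Tsc2-/- p53-/- mouse embryonic fibroblasts stably re-expressing wild-type Tsc2; percent cells positive for phospho-rpS6 Ser235/236 relative to propidium iodide stain; series mostly up to about 38 µM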
# Outline: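 Tsc2-/-, p53-/- MEFs re-expressing WT Tsc2; cpd 24 hrs, 37 degree Celsius; PFA fix, Alexa-488 p-rpS6 (Ser235/236) Ab 2 hrs RT, PI counterstain; Acumen 488nm scan; p-S6/PI ratio → % positive cells; PI count = viability.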
# [9] = qHTS Validation Assay to Find Inhibitors of Chronic Active B-Cell Receptor Signaling (AID 485345; active means well fitted curve in the direction sought with a large enough effect in the main read-out, with a control signal flat, not every such curve was filed as active)
# Outline: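 Read-out: ratio of filter-corrected green (IkappaBalpha fusion) to red (native) luciferase signal in doxycycline-induced TMD8 cells after 4 h at 37C. Titration spanned 46 uM–3 nM; Data were normalised to basal cells and 10 uM MG-132 wells.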
# [10] = molecular target: ATP-dependent 6-phosphofructokinase (Trypanosoma brucei brucei) (UniProt O15648); test: qHTS Validation Assay to Find Inhibitors of T. brucei phosphofructokinase (AID 485368); further: potency means the concentration at half of the fitted maximal effect
# Sequence of ATP-dependent 6-phosphofructokinase (Trypanosoma brucei brucei) (O15648 whole entry, looked up): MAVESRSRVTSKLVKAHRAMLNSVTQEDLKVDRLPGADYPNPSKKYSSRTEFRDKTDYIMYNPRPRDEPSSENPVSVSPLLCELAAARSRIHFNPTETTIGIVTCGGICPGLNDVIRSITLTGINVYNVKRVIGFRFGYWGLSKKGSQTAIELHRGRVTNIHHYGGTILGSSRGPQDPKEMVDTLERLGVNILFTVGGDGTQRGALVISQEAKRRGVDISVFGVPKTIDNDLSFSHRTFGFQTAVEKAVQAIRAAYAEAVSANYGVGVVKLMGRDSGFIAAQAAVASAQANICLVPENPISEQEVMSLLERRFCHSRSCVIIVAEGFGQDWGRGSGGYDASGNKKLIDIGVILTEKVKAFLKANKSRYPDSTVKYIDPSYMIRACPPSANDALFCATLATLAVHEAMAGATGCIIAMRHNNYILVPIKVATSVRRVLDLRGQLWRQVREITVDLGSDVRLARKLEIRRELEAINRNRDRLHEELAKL
# Outline: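 Inhibition derived from concentration-response curves of luminescence, ranked by r2, response size and curve class; the underlying reaction used 1.25 nM PFK, 0.1 mM ATP and 0.5 mM F6P, 45 min, room temperature.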
SMILES,outcome [1],Potency [2],Potency [3],Potency [4],Potency [5],outcome [6],outcome [7],Potency [8],outcome [9],Potency [10]
Cc1ccc(S(=O)(=O)/C=C/C#N)cc1,inactive,inactive,inactive,inactive,inactive,inactive,inactive,,,
O=C(c1ccc(OCCCc2cnc[nH]2)cc1)C1CC1,inactive,inactive,inactive,inactive,inactive,inactive,inactive,inactive,inactive,
NCC1OC(O[C@H]2[C@H](O)[C@@H](OC3C(O)C(N)CC(N)C3OC3OC(CO)C(O)C(O)C3N)O[C@@H]2CO)C(N)C(O)C1O (some centres not stated),inactive,inactive,inactive,inactive,inactive,inactive,inactive,inactive,inactive,
C=CC(=O)c1ccc(CCCCCC)cc1,inactive,inactive,inactive,inactive,inactive,inactive,inactive,inactive,,
CCc1c(C(=O)NCCc2ccc(N3CCCCC3)cc2)[nH]c2ccc(Cl)cc12,inactive,inactive,inactive,inactive,inactive,inactive,inactive,,inactive,
OCC1O[C@H]([S-])[C@H](O)[C@@H](O)[C@@H]1O.[Au+] (some centres not stated),inactive,inactive,inactive,18.5 µM (active),inactive,inactive,inactive,inactive,,2.69 µM (active)
OC[C@H]1O[C@@H](n2cnc3c(Nc4ccccc4)ncnc32)[C@H](O)[C@@H]1O,inactive,inactive,inactive,inactive,inactive,inactive,inactive,,,
CC(C)CC(NP(=O)(O)O[C@@H]1O[C@@H](C)[C@H](O)[C@@H](O)[C@H]1O)C(=O)NC(Cc1c[nH]c2ccccc12)C(=O)O (some centres not stated),inactive,inactive,inactive,inactive,inactive,inactive,inactive,inactive,inactive,
O=C(O)CC1CC(c2ccccc2)=NO1 (configuration not stated),inactive,inactive,inactive,inactive,,inactive,inactive,inactive,inactive,
CCCCC#Cc1nc(NC)c2ncn([C@@H]3O[C@H](CO)[C@@H](O)[C@H]3O)c2n1,inactive,inactive,inactive,inactive,inactive,inactive,inactive,inactive,,
Clc1ccc(N2CCN(Cc3cc4ccccn4n3)CC2)cc1,inactive,inactive,inactive,inactive,inactive,inactive,inactive,inactive,inactive,inactive
O=[N+]([O-])c1ccc(CSc2ncnc3c2ncn3[C@@H]2O[C@H](CO)[C@@H](O)[C@H]2O)cc1,inactive,inactive,inactive,inactive,inactive,inactive,inactive,inactive,,15.1 µM (active)
CNC(=O)[C@H]1O[C@@H](n2cnc3c(NCc4ccc(N)cc4)ncnc32)[C@H](O)[C@@H]1O,inactive,inactive,inactive,inactive,,inactive,inactive,inactive,,inactive
C=C[C@H]1CN2CC[C@@H]1C[C@@H]2[C@@H](O)c1ccnc2ccc(OC)cc12,inactive,inactive,inactive,,,inactive,inactive,inactive,inactive,inactive
CC(C)ON([C@@H](C(=O)NO)C(C)C)S(=O)(=O)c1ccc(-c2ccccc2)cc1,inactive,inactive,5.85 µM (active),inactive,inactive,inactive,inactive,,inactive,inactive
NC(=S)c1ccc[n+]([C@@H]2O[C@@H](COP(=O)([O-])OP(=O)(O)OC[C@H]3O[C@@H](n4cnc5c(N)ncnc54)[C@H](OP(=O)(O)O)[C@@H]3O)C(O)C2O)c1 (some centres not stated),inactive,inactive,inactive,inactive,inactive,inactive,inactive,inactive,,inactive
O=C1/C(=C/c2ccsc2)CC/C1=C\c1cccs1,inactive,inactive,inactive,inactive,,inactive,inactive,inactive,,
CC(N)C(=O)OC(C)(C)Cc1ccc(Cl)cc1 (configuration not stated),inactive,inactive,inactive,inactive,inactive,inactive,inactive,inactive,inactive,
CSc1nc(N)c2ncn([C@@H]3O[C@H](COP(=O)(O)OP(=O)(O)OP(=O)(O)O)[C@@H](O)[C@H]3O)c2n1,inactive,inactive,inactive,inactive,,inactive,inactive,inactive,,
CO/N=C(\C(=O)N[C@@H]1C(=O)N2C(C(=O)O)=C(COC(C)=O)CS[C@H]12)c1csc(N)n1,inactive,inactive,inactive,inactive,inactive,inactive,inactive,inactive,inactive,8.49 µM (active)
Cc1cc(NC2CCCCC2)nc(-n2nc(C)cc2C)n1,inactive,inactive,inactive,inactive,,inactive,inactive,inactive,inactive,
O=P(O)(O)C(Cl)(Cl)P(=O)(O)O,inactive,,inactive,inactive,,inactive,inactive,inactive,inactive,
CCCC1(C)C(C#N)(C#N)C1(C#N)C#N,,inactive,2.33 µM (active),inactive,inactive,inactive,inactive,,,inactive
CNc1ncnc2c1ncn2[C@@H]1O[C@H](CO)[C@@H](O)[C@H]1O,inactive,,inactive,inactive,,inactive,inactive,inactive,,
CCCCCCCCc1ccc(-c2ccc(C(=O)O)cc2)cc1,inactive,,inactive,inactive,,inactive,inactive,,,inactive
